A selection: hits, their analogues and other compounds. The true share with any hit is near 2.9%.
B2AR ag – agonists of human beta-2 adrenergic receptor inducing internalization; P07550; Am2.2-beta2AR cells, FAP receptor internalization, flow cytometry; response, % (concentration not given with the values); actives 0.43% (n = 340,000); AID 504454;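 active = response above a set limit, near 3 SD of response in nonfluorescent compounds, cut at about 42% in these data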
PP1 counter – blocks human PP1-alpha phosphatase, a PP5 counter-screen | P62136 | purified PP1alpha, OMFP fluorescence | inhibition, % at 6.7 µM | actives 0.9% (n = 320,000) | AID 2235;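 active = inhibition above the mean inhibition of all tested compounds plus 3 SD, computed separately for each screening campaign, cut at about 15% in these data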
NadD block – inhibitors of Staphylococcus aureus NadD; purified NadD enzyme, colorimetric absorbance read-out; inhibition, % at 20 µM; actives 0.78% (n = 360,000); AID 602399; in the data active = inhibition above about 26%
GRK2 inh – human GRK2 inhibition via aptamer displacement | AID 488847 | inhibition of aptamer binding, % at 10 µM | actives 0.59% (n = 330,000) | P25098 | bead flow cytometry, FAM-aptamer displacement from GRK2;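 active = inhibition of aptamer binding above 40%, roughly 3 SD of noise, on plates passing a quality check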;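 note: median bead fluorescence of bound FAM aptamer so fluorescent compounds give negative values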
Exocytosis inh – blocks lytic granule exocytosis; TALL-104 LAMP-1 surface exposure, flow cytometry; cells stimulated with thapsigargin and PMA; inhibition, % at 10 µM; actives 0.66% (n = 360,000);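 active = inhibition above about 55%, limit read from the data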
PP1 confirm – confirmation of human PP1 phosphatase inhibitors; inhibition, % at 6.7 µM; purified PP1alpha, OMFP substrate fluorescence; shares compounds with PP1 counter; actives 52% (n = 1,900);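 active = mean PP1 inhibition above a set limit taken from the earlier primary screen, cut at about 15% in these data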
PP5 inh counter – inhibits human PP5 phosphatase in PP1 counter-screen; actives 4% (n = 1,900); inhibition, % at 6.7 µM; purified PP5c, OMFP fluorescence; AID 2360; shares compounds with PP1 counter;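 active = mean PP5 inhibition over triplicate wells above about 9.5% taken from the earlier PP1 screen, limit read from the data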
Target sequence (P53041 whole entry, looked up): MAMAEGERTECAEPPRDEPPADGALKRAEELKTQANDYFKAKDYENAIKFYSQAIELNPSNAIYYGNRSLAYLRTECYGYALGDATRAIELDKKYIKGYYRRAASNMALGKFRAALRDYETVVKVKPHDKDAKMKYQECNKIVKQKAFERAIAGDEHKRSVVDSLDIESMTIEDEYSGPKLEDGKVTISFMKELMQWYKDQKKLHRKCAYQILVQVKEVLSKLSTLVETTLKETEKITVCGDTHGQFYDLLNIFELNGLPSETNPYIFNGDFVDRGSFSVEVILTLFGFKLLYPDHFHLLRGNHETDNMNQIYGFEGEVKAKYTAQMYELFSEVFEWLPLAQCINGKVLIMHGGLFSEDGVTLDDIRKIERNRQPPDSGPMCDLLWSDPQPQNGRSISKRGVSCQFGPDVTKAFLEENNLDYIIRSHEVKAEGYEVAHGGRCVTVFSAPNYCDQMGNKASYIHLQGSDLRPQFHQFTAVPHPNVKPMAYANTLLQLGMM
Numbers without * were called inactive; . = no result given.

SMILES | B2AR ag | PP1 counter | NadD block | GRK2 inh | Exocytosis inh | PP1 confirm | PP5 inh counter
CCOC(=O)N1CCN(S(=O)(=O)c2ccc(C(=O)Nc3nnc(CSC)o3)cc2)CC1 | -3 | 18* | 8 | 1 | 0 | 6 | 1
CCc1noc(C)c1C(=O)OCC(=O)N(CCOC)c1c(N)n(Cc2ccccc2)c(=O)[nH]c1=O | -7 | 22* | -5 | 0 | 37 | -6 | -5
COc1ccccc1NC(=O)CSc1sc2c(O)cc(=O)[nH]c2c1C#N | 3 | 20* | 10 | 5 | 2 | 0 | -2
CCOc1cc(/C=N/NC(=O)Cn2nc([N+](=O)[O-])cc2C)cc(Br)c1OCc1ccccc1F | 6 | 12 | 5 | 0 | 8 | . | .
N#Cc1c(NC(=O)COC(=O)C2CC3C=CC2C3)oc(-c2ccccc2)c1-c1ccccc1 (configuration not stated) | 1 | 19* | -1 | 1 | -1 | 10 | -3
O=C(CCN1C(=O)S/C(=C\c2ccccc2)C1=O)Nc1ccc(O)cc1C(=O)O | 4 | -3 | -6 | 1 | -1 | . | .
Cc1ccccc1NC(=S)NCC1CCN(C(C)c2ccccc2)C1 (configuration not stated) | -2 | 25* | -8 | 0 | -3 | -17 | -5
Cc1ccc(C)c(CSc2nnc(-c3cccs3)n2Cc2ccco2)c1 | 67* | 7 | 2 | 0 | 2 | . | .
Cn1cccc1C(=O)Nc1nc(-c2ccccn2)cs1 | -14 | 32* | 5 | 0 | -1 | 41* | 1
COc1ccc(S(=O)(=O)N2CCCOC2CNC(=O)C(=O)NCc2ccccc2C)cc1 (configuration not stated) | . | . | 0 | . | -6 | . | .
c1cncc(CN2CCN(c3cc(-c4cnc5ccccc5c4)nc4ccnn34)CC2)c1 | . | . | 4 | . | 0 | . | .
CCN1C(=O)C(O)(CC(=O)/C=C/C=C/c2ccccc2)c2ccccc21 (configuration not stated) | 10 | 4 | 0 | 1 | 5 | . | .
Cc1cc(C(=O)N2CCCC(Nc3ccc(C(C)C)cc3)C2)nn1C (configuration not stated) | -9 | 47* | -4 | 0 | 4 | -2 | -2
FC(F)(F)c1ccc(C2[C@H]3CN(Cc4cccnc4)[C@H](c4ccccc4)C34CC2(c2cccnc2)C4)cc1 (some centres not stated) | 7 | 19* | 12 | 0 | 5 | 7 | -1
O=C(c1[nH]c(C(F)(F)F)nc1-c1ccccc1)N1CCN(c2cccc(C(F)(F)F)n2)CC1 | . | . | 2 | . | -3 | . | .
Cc1cc(C(=O)Nc2ncn(Cc3ccc(F)cc3)n2)ccc1[N+](=O)[O-] | 2 | 0 | -6 | 0 | 1 | . | .
O=C(c1cc(-c2ccc(Br)cc2)nc2ccccc12)N1CCC1 | 0 | 20* | 5 | 0 | 3 | -23 | -4
C#CCOCCOCCOCCNc1nc(N2CCN(C(=O)CCCCCCCCCCNC(=O)[C@@H](CCSC)n3cc(CCO)nn3)CC2)nc(N2CCN(C(=O)CCCCCCCCCCNC(=O)[C@H]([C@@H](C)CC)n3cc(CCCCN=C(N)N)nn3)CC2)n1 | 78* | 55* | 68* | 0 | -3 | 49* | 0
O=C(COc1ccc(Cl)cc1Cl)NN1C(=O)C2C3C=CC([C@@H]2C1=O)C31CC1 (some centres not stated) | 2 | 5 | -2 | 0 | -7 | . | .
CCCCCCOc1ccc(/C(C)=N/NC2=NCCN2)cc1 | 38 | 20* | -5 | 0 | 59* | -1 | -3
CN(C(=O)c1cccc(C#CC(C)(C)O)c1)C1CCCN(Cc2ccccc2F)C1 (configuration not stated) | 1 | -2 | 4 | 1 | 0 | . | .
O=C(C1=C[C@@H](c2ccc(C(F)(F)F)cc2)C[C@@H](OCc2ccc(CO)cc2)O1)N1CCN(Cc2ccccc2)CC1 | 8 | 4 | 3 | 1 | -2 | . | .
CCOC(=O)C1=C(c2ccccc2)N=c2s/c(=C\c3ccco3)c(=O)n2C1c1cccs1 (configuration not stated) | 6 | 21* | 14 | 14 | 1 | 19* | -2
CC(C)(C)OC(=O)N1CCC(CNC(=O)c2ccc(F)cc2)CC1 | -3 | -6 | -2 | 1 | 0 | . | .
CCCC(=O)NC(c1ccc(Cl)cc1Cl)c1ccc2cccnc2c1O (configuration not stated) | 2 | 26* | 5 | 0 | 4 | 21* | -4
SMILES | B2AR ag | PP1 counter | NadD block | GRK2 inh | Exocytosis inh | PP1 confirm | PP5 inh counter
O=C(Nc1ccc(NC(=O)C2CCCCC2)nc1)c1cccc(F)c1 | 10 | . | 3 | . | 5 | . | .
Cc1ccc(Cn2nnc3c(=O)[nH]c(C4CCN(S(=O)(=O)c5cc(C)ccc5C)CC4)nc32)cc1 | 25 | 28* | 5 | 2 | -2 | 24* | 4
CCC(C(=O)NC1CCCC1)n1c(-c2cc3ccccc3[nH]2)nc2ccccc21 (configuration not stated) | . | . | . | . | -3 | . | .
O=C(O)C1C2CCC(O2)C1C(=O)Nc1cnn(Cc2ccccc2)c1 (configuration not stated) | 6 | 24* | -6 | 2 | 0 | 7 | 18*
Cc1ccc(C(=O)Nc2sc3c(c2C(=O)NCc2ccco2)CCCC3)cc1 | 1 | 1 | 3 | 0 | 1 | . | .
Cc1ccc(-c2cc(C(=O)NCCCn3ccnc3)c3cc(Br)ccc3n2)o1 | 15 | 32* | 49* | 0 | -1 | -8 | -6
O=C(NCc1ccco1)c1nn2c(C(F)(F)F)cc(-c3cccs3)nc2c1Br | 4 | 0 | 7 | 19 | -1 | . | .
CC[N+](CC)(CC)C/C(N)=N/O | 5 | -6 | 9 | 0 | 4 | . | .
COC(=O)N/N=C/c1cc(N=Nc2ccccc2Cl)ccc1O | 15 | 19* | 2 | 2 | 0 | 25* | 1
Cc1cc(C2=NNC(=NC3CCCCC3)SC2)c(C)n1-c1c(C)n(C)n(-c2ccccc2)c1=O | -1 | 19* | 15 | 4 | 0 | 0 | -3
O=C(CCCSc1ccccc1)Nc1nc(-c2ccccn2)cs1 | 1 | 41* | 2 | 1 | -2 | 39* | -2
COc1ccc(CNC(=O)OC2CC3CC2[C@H]2CCCCN2C3=O)cc1 (some centres not stated) | . | . | 2 | . | 1 | . | .
Cc1ccc(C(=O)N/C(=C/c2ccc(-c3cc(C(F)(F)F)ccc3Cl)o2)C(=O)NCc2cccnc2)cc1 | 11 | 22* | 20 | 0 | -3 | 13 | 3
CN(C(=O)CN1C(=O)C2C3CC(C(Br)C3Br)C2C1=O)C1CCCCC1 (configuration not stated) | 2 | -1 | 2 | 0 | 0 | . | .
